Only some compounds are listed: those with a hit (about 4.2% of all), similar ones and a draw of the others.
VDR inhibitor: Inhibitors of the vitamin D receptor (VDR): qHTS; Vitamin D3 receptor (Homo sapiens), P11473; VDR-SRC2-3 peptide fluorescence polarization, 2 h; Potency, µM, inactives show max response, negative = inhibition, actives largely listed as inhibitors; hit rate 0.93% among 400,000; AID 504847, 2011
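After 23 nl compound addition and a short centrifugation, plates sat for 2 hours at ambient temperature; polarization of fluorescence then indicated loss of VDR binding to peptide SRC2-3.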
Sfp inh: qHTS Assay for Inhibitors of Bacillus subtilis Sfp phosphopantetheinyl transferase (PPTase). AID 1490, 2009. hit rate 3.5% among 310,000. Biochemical Sfp PPTase activity, qHTS. Potency, µM, for inactives: largest response in the series, negative = inhibition, most hits filed as inhibitors;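 also: the enzyme is Sfp with the accession as filed and its product quenches rhodamine fluorescence; 0% = enzyme reaction without inhibitor and -100% = no enzyme wells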
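Reaction rates are the 30-min fluorescence difference (ex 525, em 598 nm) in wells containing 15 nM Sfp, 5 uM rhodamine-CoA and 12.5 uM BHQ-2-YbbR at pH 7.6 with 10 mM MgCl2.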
PLK1 PBD block: qHTS for Inhibitors of PLK1-PDB (polo-like kinase 1 - polo-box domain): Primary Screen. Serine/threonine-protein kinase PLK1 (Homo sapiens), P53350. Plk1 PBD binding of FITC phosphopeptide, fluorescence polarization. Potency, µM, inactives show max response, negative = inhibition, actives largely listed as inhibitors. hit rate 2.8% among 360,000. AID 720504, 2013; also: series mostly up to about 57 µM; nearly all actives have a fitted effect of over 65% in size
Target sequence (P53350 whole entry, looked up, the tested form may be a part): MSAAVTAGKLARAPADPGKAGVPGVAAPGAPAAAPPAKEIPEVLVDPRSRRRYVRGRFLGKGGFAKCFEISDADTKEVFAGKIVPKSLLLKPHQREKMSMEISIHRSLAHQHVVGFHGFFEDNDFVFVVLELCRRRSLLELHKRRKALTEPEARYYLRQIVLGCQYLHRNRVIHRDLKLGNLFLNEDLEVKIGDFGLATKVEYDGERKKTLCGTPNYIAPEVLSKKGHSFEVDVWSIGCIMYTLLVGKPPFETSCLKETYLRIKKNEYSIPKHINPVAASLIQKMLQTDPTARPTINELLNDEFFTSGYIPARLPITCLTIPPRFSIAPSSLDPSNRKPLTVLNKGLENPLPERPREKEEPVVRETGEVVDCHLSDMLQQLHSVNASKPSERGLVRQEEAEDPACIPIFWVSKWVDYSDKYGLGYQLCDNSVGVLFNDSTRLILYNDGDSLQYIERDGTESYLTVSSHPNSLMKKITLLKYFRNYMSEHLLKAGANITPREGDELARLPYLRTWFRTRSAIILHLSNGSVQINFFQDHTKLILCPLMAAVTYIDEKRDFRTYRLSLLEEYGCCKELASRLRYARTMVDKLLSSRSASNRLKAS
12-LOX inh: Primary qHTS assay for inhibitors of human arachidonate 12S-lipoxygenase (ALOX12): Round 2. Potency, µM (doses to about 108 µM), inactives show at the highest dose activity change, negative = inhibition, most hits filed as inhibitors. purified 12hLO, xylenol orange hydroperoxide absorbance. hit rate 1.1% among 580,000
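Hydroperoxide product was detected by ferrous iron/xylenol orange as the 573 to 405 nm absorbance ratio. Arachidonic acid at 40 uM (final) was turned over for 30 min at room temperature by 150 nM human 12hLO, pH 7.0 Hepes buffer, after 15 min compound preincubation.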
The depositor's hits bear a star; u = inconclusive; x = no result shown; ! = not confirmed by another sample; [ ] = another dose, or the depositor's remark. Calls follow the shape of the dose curve; as a rule, active = well fitted curve in the direction sought with a large enough effect; inconclusive = small, poorly fitted or top-dose-only effect, or another doubt; inactive = no such curve, though single readings can be large; an effect the other way counts as inactive or inconclusive. Unless noted, % is scaled to controls: 0 for no effect and ±100 for the full control effect; potency is read from the fitted curve at half-maximal effect.

SMILES	VDR inhibitor	Sfp inh	PLK1 PBD block	12-LOX inh
CN1CC(O)C2=CC(=O)C(=O)C=C21 (stereo not given)	11µM*	5.6µM*	x	u
Cc1cc(C)nc(N2CCCC(C(=O)NCc3ccc4c(c3)OCO4)C2)n1 (stereo not given)	-2%	-9%	-4%	0%
COc1ccc(-n2c(SC)nc(O)c(Cc3ccccc3)c2=O)cc1	-13%	0%	-23%	-23%
COc1cc(C(=O)Oc2c(OC)cc(C(=S)N3CCOCC3)cc2OC)cc(OC)c1OC	-1%	9%	-1%	24%
COc1ccc(NS(=O)(=O)c2cc(NC(=O)c3ccc(C)o3)ccc2N2CCCCC2)cc1	-5%	6%	-8%	-9%
CC[C@@H]1CN2CCc3cc(OC)c(OC)cc3[C@H]2C[C@@H]1C[C@H]1NCCc2cc(OC)c(OC)cc21	-1%	2%	x	x
Cc1ccc(C)c(S(=O)(=O)/N=C2\C=C(NS(=O)(=O)c3ccccc3)C(=O)c3ccccc32)c1	-15%	-7%	27µM*	u
O=C(O)c1cccc(CN2CCN(c3ccc4nccn4n3)CC2)n1	x	x	x	7%
S=c1[nH]nc(-c2ccc(Cl)cc2Cl)n1-c1ccc(Cl)cc1	9%	-1%	u	13µM*
CCCCOn1c(C)c(C(C)=O)c2c3no[n+]([O-])c3ccc21	-12%	25%	2%	-9%
COc1ccc(NC(=O)C2CC(=O)Nc3c(C)c(-c4ccc(C)cc4)nn32)cc1OC (stereo not given)	x	x	x	-6%
Cc1oc(-c2ccccc2Cl)cc1-c1nn2c(-c3ccco3)nnc2s1	x	0%	x	x
Cc1cc(C)c2nc(Cl)c(Cl)nc2c1	25%	4%	-23%	u
Cc1nc(SCC(=O)Nc2cccc(S(=O)(=O)N3CCOCC3)c2)nc(C)c1C	-13%	x	-19%	-2%
CCN(CC)CCN1C2=C(C(=O)CC(C)(C)C2)C(c2cccc(F)c2)C2=C1CC(C)(C)CC2=O	3%	23%	-15%	0%
CCOC(=O)c1c(/N=C/N(C)C)sc(/C=N/Nc2ccccc2)c1-c1ccccc1	-20%	2%	24µM*	u
c1ccc(CN2CCN(CCOCCOc3cccc4ccccc34)CC2)cc1	15%	50µM*	-8%	u
CCNC(=S)N/N=C/c1cccc(OCc2c(F)cccc2Cl)c1	-6%	5%	-14%	40µM*
COc1ccc(-n2nc3c(N4CCC(C(=O)NCCc5ccccc5)CC4)nnc(C)c3c2C)cc1	18%	x	x	8%
COc1cccc(-n2sc3c(c2=S)-c2cc(OC)ccc2NC3(C)C)c1	-9%	26%	2%	u
Cc1ccccc1NC(=S)NCCc1ccccn1	5%	-3%	-2%	-4%
Cc1ccc(N/N=C/c2ccc(C#N)cc2)cc1Cl	x	x	x	3.2µM*
OCCCNC(=S)Nc1ccc(Nc2ccccc2)cc1	18%	3%	-20%	u
O=C(CCc1nc2ccccc2[nH]1)N1CCN(C(=O)c2ccco2)CC1	-1%	6%	-2%	482%
S=c1[nH]nc(C2CCCCC2)n1/N=C/c1ccc(Cl)cc1	-10%	u	30µM*	0%
SMILES	VDR inhibitor	Sfp inh	PLK1 PBD block	12-LOX inh
COc1ccc(C(=O)/C=C/c2ccccc2F)c(OC(=O)c2ccc(C)cc2)c1	x	x	x	8%
CCOC(=O)N1CCC(N2CCN(Cc3ccc(C)o3)C(CCO)C2)CC1 (stereo not given)	-27%	22%	15µM*	-22%
Cn1nnnc1SCCNCC#Cc1ccccc1	9%	5%	-11%	-29%
COc1ccc(C(=O)O)nc1C	-6%	45µM*	-3%	u
CC(=O)Nc1cccc(-c2nc3ccccc3[nH]2)c1	-16%	-3%	-1%	0%
O=c1/c(=C\c2ccc(O)cc2)sc2nc(-c3ccccc3)c(-c3ccccc3)n12	-1%	-16%	-3%	7%
O=S(=O)(c1ccc(F)cc1)N1CCN(Cc2cc3c(cc2Br)OCCO3)CC1	4%	x	4%	-53%
C/C(=N/NC(=O)c1ccco1)c1cccc(NC(=O)c2ccc(C)o2)c1	-2%	0%	-3%	-3%
COc1ccc(N2CCN(C3CCCN(C(=O)c4cccc(C)n4)C3)CC2)cc1 (stereo not given)	14%	9%	0%	15%
COCCN1CCC2(C1)CN(C)c1ccc(C(=O)NCCOc3ccccc3)cc12 (stereo not given)	x	x	x	6%[176 µM]
N#C/C(=C/c1ccccc1)c1nc(-c2ccc3c(c2)-c2ccccc2C3)cs1	x	x	x	-11%
c1ccc(-c2cc3n(c2)CCc2ccccc2-3)cc1	-12%	9%	-3%	6.3µM*!
COc1ccc(CN2C(=O)NC3(CCCCCC3)C2=O)cc1F	-12%	12%	3.4µM*	33%
CC(Sc1nc(NCc2ccccc2)nc(N2CCOCC2)n1)C(=O)Nc1ccccc1 (stereo not given)	-21%	25%	30µM*	0%
O=C(c1cccc(Cl)c1)N1CCCC(c2nn(-c3ccccc3)c(=O)[nH]2)C1 (stereo not given)	x	x	x	4%
COc1ccc(S(=O)(=O)n2nc(OC(=O)c3ccco3)cc2N)cc1	-4%	-16%	u	1%
CCCc1c(C)[nH]c2ccc(C(=O)O)cc2c1=S	-27%	25µM*	13µM*	2%
N#CCCNC(=O)CCN1CCCCC1	9%	13%	-3%	316%
COc1cc(/C=C/C(=O)OCC(=O)Nc2ccc(C)c(S(=O)(=O)N3CCCCC3)c2)ccc1O	u	13%	7.5µM*	-6%
O=C1N/C(=N/N=C/c2ccco2)SC1Cc1ccccc1 (stereo not given)	-19%	-15%	-2%	0%
O=c1c(N2CCc3ccccc3C2)csc2ccc(Br)cc12	21%	x	x	40µM*
S=C(c1ccc(-c2cccc(Cl)c2)o1)N1CCOCC1	u	20µM*	19µM*	u
COc1ccc(CCNC(=O)CCCOc2ccc(Cl)cc2)cc1OC	-6%	8%	-16%	0%
CCN1CCN(CCCOc2ccc(Cl)cc2Br)CC1	3%	10µM*	0%	u
Cc1ccc(C(=O)CC(C(=O)O)c2cn(CCC#N)c3ccccc23)cc1 (stereo not given)	-23%	5%	27µM*	-12%
SMILES	VDR inhibitor	Sfp inh	PLK1 PBD block	12-LOX inh
COc1cccc(NC(=S)Nc2cc(C(=O)O)ccc2N2CC3CC(C2)c2cccc(=O)n2C3)c1 (stereo not given)	-28%	4%	-27%	u
C/C(=C\C=C\c1ccco1)C(=O)c1ccc(Br)cc1	x	x	x	2µM*
O=C(NNc1nc2ccccc2s1)C1CC1	-2%	45µM*	-6%	1%
Cc1c(N(C)C)nc2ccccc2c1N	16%	-17%	-13%	u
N=C1/C(=C\c2ccc(OC(=O)c3ccccc3)cc2)C(=O)N=C2SC(N3CCOCC3)=NN12	-5%	-15%	24µM*	3%
CC(CCc1ccc(O)cc1)NCCc1ccc(O)c(O)c1 (stereo not given)	-8%	u	-9%	1.4µM*!
COC(=O)c1c(NC(=O)C2CC2)sc(C(=O)Nc2ccccc2)c1C	-11%	3%	27µM*	u
Cc1noc(C)c1-c1nccc(NCCN2CCOCC2)n1	-6%	6%	x	32µM*
CC(C)c1ccc(NC(=O)c2ccc(N(C)C)cc2)cc1	x	x	x	45µM*
Nc1[nH]c(C(=O)c2ccccc2)c(-c2ccc(Cl)cc2Cl)c1C(=O)c1ccc(Cl)c(Cl)c1	x	x	-15%	-11%
Clc1cccc(Cc2nn[nH]n2)c1	-3%	7%	2%	388%

Screening data: PubChem BioAssay, National Center for Advancing Translational Sciences (NCATS)
